# Active and inactive are the calls of the source.
# Experiments:
# [1] = binders of probe aFSTL3 on microarray, primary screen, stem cell growth factor project, biochemical, small-molecule microarray, fluorescence 635/667 (AID 1064); settings: higher = more signal;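 note: measures binding of the biotinylated anti-FSTL3 antibody to printed compounds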
# [2] = binders from COS7 lysate, DM2A8 probe, primary screen, torsin A project, cell lysate, small-molecule microarray, fluorescence 635/667 (AID 1065); settings: higher = more signal, COS7 lysate expressing mutant human TOR1A
# [3] = binders of probe aFGF2 on microarray, primary screen, stem cell growth factor project, biochemical, small-molecule microarray, fluorescence 635/667 (AID 1067); settings: higher = more signal;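 note: measures binding of biotinylated aFGF2 protein to printed compounds on slides; z-score merges feature fluorescence and signal-to-noise across triplicate slides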
# [4] = binders of probe aFGF10 on microarray, primary screen, stem cell growth factor project, biochemical, small-molecule microarray, fluorescence 635/667 (AID 1071); settings: higher = more signal;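 note: score merges 667 nm spot intensity and signal to noise from triplicate slides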
# [5] = target: Neurogenic locus notch homolog protein 2 (Homo sapiens) (UniProt Q04721); test: Notch2 binders on small-molecule microarrays, primary screen, biochemical, small-molecule microarray, 635 nm fluorescence, stem cell growth factors (AID 1073); settings: Notch2 binding, higher = more signal
# [6] = target: Pro-neuregulin-1, membrane-bound isoform (Homo sapiens) (UniProt Q02297); test: NRG1 binders on small-molecule microarrays, primary screen, psychiatric disease protein project, biochemical, small-molecule microarray, fluorescence 635/667 (AID 1075); settings: NRG1 binding, 635 nm fluorescence, higher = more signal;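 note: score combines 667 nm spot fluorescence with signal to noise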
# Sequence of Pro-neuregulin-1, membrane-bound isoform (Homo sapiens) (Q02297 whole entry, looked up, the tested form may be a part, canonical isoform): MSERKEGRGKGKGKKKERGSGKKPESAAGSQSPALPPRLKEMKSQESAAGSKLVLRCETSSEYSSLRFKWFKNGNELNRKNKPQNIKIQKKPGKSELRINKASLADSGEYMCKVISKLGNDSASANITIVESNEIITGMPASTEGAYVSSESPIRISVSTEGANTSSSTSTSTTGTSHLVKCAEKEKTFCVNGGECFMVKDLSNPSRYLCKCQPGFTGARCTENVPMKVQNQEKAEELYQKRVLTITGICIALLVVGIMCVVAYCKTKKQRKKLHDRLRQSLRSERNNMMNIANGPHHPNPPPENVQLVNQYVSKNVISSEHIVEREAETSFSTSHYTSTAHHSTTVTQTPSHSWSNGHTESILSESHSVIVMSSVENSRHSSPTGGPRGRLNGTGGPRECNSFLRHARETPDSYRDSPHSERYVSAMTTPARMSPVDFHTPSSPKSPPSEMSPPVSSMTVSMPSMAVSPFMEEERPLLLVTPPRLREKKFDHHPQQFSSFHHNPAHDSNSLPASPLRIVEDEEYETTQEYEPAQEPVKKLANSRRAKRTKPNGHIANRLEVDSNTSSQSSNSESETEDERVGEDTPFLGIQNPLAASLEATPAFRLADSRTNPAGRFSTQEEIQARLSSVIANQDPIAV
# [7] = tested on: Neuregulin-1 EGF-like domain; test: binders of neuregulin-1 EGF-like domain, primary screen, biochemical, small-molecule microarray, 635 nm fluorescence (AID 1081); settings: small-molecule microarray binding, higher = more signal;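 note: binding of the protein to compounds printed on small-molecule microarray slides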
# [8] = FRG1 promoter luciferase signal modulators, primary screen, FRG1 inhibition for FSHD, cell-based, C2C12 myotubes, firefly/Renilla luciferase, luminescence (AID 1084); settings: higher = more signal, called active from +8 up or from −8 down
# [9] = binders of probe aFST on microarray, primary screen, stem cell growth factor project, biochemical, small-molecule microarray, fluorescence 635/667 (AID 1086); settings: higher = more signal;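 note: score merges 667 nm fluorescence with signal-to-noise of each printed compound spot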
# [10] = binders of probe aHhip on microarray, primary screen, stem cell growth factor project, biochemical, small-molecule microarray, fluorescence 635/667 (AID 1087); settings: higher = more signal;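 note: score merges spot fluorescence at 667nm with spot signal to noise ratio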
# [11] = tested on: PRMT1 (protein arginine N-methyltransferase 1); test: PRMT1 binders on small-molecule microarrays, primary screen, biochemical, small-molecule microarray, 635 nm fluorescence (AID 1088); settings: small-molecule microarray binding, higher = more signal;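 note: binding of Prmt1 protein to compounds spotted on small-molecule microarray slides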
# [12] = yeast growth modulation, basal conditions, primary screen, YJM789 clinical isolate, OD600, 24 h (AID 1089);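 note: growth of clinical yeast isolate S. cerevisiae YJM 789 seeded 1000 cells per well; test concentration not given here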; settings: S. cerevisiae YJM789 growth, higher = more signal, called active from +8 up or from −8 down
# [13] = fission yeast growth modulation, primary screen, strain 972, OD600, 24 h, no modulator (AID 1090);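 note: basal condition with compound alone and no growth modifier present; test concentration not given here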; settings: S. pombe 972 growth, higher = more signal, called active from +8 up or from −8 down
# [14] = S. cerevisiae growth modulation with rapamycin, primary screen, strain BY4716, OD600, 96 h (AID 1091); settings: higher = more signal, called active from +8 up or from −8 down; note: test concentration not given here
# [15] = target: Torsin-1A-interacting protein 2 (Homo sapiens) (UniProt Q8NFQ8); test: LULL1 binders on small-molecule microarray, primary screen, cell lysate, human LULL1 lysate, 635/667 nm fluorescence (AID 1092); settings: hLULL1 lysate binding, 635 nm fluorescence, higher = more signal;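 note: probe is lysate of COS7 cells overexpressing human LULL1; score merges per-feature 667 nm fluorescence with signal-to-noise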
# Sequence of Torsin-1A-interacting protein 2 (Homo sapiens) (Q8NFQ8 whole entry, looked up): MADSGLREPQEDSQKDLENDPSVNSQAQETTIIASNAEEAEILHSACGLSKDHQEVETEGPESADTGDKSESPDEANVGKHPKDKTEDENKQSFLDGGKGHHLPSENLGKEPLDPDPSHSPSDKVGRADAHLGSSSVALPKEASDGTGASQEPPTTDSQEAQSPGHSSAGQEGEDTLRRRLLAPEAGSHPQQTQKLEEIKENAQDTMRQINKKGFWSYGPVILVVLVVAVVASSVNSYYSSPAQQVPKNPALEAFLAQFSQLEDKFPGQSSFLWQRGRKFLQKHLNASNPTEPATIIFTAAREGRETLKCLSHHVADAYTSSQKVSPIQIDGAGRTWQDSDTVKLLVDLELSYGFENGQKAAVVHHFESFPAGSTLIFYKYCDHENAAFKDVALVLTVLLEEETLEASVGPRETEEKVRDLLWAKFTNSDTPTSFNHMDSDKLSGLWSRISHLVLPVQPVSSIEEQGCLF
# [16] = E. coli growth modulation, two-sided OD650, primary screen, E. coli filamentation project, strain DRC41, 24 h (AID 1093); settings: OD650, 24 h, higher = more signal, called active from +8 up or from −8 down;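 note: MC1000 strain lacking acrAB efflux and sulA so SOS filamentation is blocked; test concentration not given here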
# [17] = small-molecule microarray binders of probe aLefty2, primary screen, biochemical, biotinylated probe, 635/667 nm fluorescence (AID 1094); settings: higher = more signal;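 note: score merges spot fluorescence near 667 nm with spot signal-to-noise ratio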
# [18] = tested on: Noggin (protein binding on small-molecule microarray); test: Noggin binders on small-molecule microarray, primary screen, biochemical, 635/667 nm fluorescence (AID 1095); settings: 635 nm fluorescence, higher = more signal;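 note: score merges 667 nm feature fluorescence with signal to noise over triplicate slides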
# [19] = target: Neurogenic locus notch homolog protein 3 (Homo sapiens) (UniProt Q9UM47); test: NOTCH3 binders on small-molecule microarray, primary screen, biochemical, 635/667 nm fluorescence (AID 1096); settings: NOTCH3 binding, 635 nm fluorescence, higher = more signal
# Sequence of Neurogenic locus notch homolog protein 3 (Homo sapiens) (Q9UM47 whole entry, looked up): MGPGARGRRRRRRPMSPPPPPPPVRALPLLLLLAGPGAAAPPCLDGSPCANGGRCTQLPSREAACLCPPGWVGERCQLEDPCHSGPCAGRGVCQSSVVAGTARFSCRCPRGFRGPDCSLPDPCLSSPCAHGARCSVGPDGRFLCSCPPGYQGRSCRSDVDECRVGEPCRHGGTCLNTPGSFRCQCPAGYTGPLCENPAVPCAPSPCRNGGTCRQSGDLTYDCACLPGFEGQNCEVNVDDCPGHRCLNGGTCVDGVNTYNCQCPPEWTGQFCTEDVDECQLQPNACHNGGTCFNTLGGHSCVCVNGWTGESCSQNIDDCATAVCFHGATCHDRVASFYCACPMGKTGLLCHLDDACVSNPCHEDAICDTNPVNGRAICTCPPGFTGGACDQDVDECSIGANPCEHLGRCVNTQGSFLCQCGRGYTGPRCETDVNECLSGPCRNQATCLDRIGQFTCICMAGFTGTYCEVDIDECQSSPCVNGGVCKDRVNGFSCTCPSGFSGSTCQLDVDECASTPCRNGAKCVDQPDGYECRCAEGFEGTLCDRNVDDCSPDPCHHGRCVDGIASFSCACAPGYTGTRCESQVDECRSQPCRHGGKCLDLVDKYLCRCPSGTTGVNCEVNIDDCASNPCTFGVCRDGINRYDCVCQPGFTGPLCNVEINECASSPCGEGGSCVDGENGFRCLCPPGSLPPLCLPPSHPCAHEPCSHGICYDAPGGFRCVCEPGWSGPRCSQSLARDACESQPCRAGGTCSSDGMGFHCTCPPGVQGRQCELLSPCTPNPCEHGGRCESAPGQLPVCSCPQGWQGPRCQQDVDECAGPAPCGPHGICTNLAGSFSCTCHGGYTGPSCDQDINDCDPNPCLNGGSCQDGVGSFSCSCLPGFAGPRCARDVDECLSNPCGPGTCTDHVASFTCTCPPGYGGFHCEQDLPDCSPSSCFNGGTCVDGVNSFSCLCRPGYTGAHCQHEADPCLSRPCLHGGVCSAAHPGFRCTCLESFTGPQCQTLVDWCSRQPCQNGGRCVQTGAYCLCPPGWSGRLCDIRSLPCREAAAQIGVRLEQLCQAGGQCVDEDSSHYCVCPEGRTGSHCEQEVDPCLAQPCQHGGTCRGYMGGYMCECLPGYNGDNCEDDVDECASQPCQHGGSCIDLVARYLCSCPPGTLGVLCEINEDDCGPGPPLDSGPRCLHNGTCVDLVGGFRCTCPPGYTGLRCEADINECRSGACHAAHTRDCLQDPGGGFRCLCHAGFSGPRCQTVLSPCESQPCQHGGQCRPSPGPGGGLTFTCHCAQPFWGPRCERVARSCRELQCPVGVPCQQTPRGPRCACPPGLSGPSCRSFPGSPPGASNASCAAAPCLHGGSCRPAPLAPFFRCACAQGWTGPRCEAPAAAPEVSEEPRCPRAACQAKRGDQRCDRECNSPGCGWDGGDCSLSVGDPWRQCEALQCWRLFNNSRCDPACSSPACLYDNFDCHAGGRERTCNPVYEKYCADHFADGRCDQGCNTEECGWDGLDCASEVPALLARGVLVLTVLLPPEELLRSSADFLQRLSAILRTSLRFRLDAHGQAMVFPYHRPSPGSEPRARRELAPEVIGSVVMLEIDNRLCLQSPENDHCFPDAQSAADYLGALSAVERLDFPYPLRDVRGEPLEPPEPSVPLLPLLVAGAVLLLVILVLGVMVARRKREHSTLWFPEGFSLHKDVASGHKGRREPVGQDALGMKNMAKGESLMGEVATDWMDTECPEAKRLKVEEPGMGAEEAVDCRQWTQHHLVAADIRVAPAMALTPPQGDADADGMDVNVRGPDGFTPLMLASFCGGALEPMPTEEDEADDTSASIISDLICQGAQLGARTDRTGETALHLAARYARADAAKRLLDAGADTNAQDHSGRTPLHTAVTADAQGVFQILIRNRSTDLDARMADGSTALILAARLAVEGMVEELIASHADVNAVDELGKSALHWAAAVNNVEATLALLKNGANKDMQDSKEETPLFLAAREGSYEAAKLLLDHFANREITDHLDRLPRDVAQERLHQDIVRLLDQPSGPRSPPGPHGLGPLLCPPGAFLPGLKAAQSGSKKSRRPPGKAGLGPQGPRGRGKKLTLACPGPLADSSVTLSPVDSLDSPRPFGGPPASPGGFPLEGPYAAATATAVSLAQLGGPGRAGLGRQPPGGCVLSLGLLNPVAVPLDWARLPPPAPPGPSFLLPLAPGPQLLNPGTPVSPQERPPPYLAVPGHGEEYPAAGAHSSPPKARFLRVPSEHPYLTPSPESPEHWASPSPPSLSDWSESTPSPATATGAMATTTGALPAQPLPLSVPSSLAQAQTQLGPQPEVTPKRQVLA
# [20] = small-molecule microarray binders of probe aEGFR, primary screen, biochemical, biotinylated probe, 635/667 nm fluorescence (AID 1097); settings: higher = more signal;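 note: probe is a biotinylated anti-EGFR antibody binding compounds printed on slides; score combines fluorescence near 667 nm and signal to noise of each spot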
Compound,composite z-score [1],composite z-score [2],composite z-score [3],composite z-score [4],composite z-score [5],composite z-score [6],composite z-score [7],z-score [8],composite z-score [9],composite z-score [10],composite z-score [11],z-score [12],z-score [13],z-score [14],composite z-score [15],z-score [16],composite z-score [17],composite z-score [18],composite z-score [19],composite z-score [20]
CC(=O)n1cc(C(O)C2C=CC3C(=O)N(c4ccccc4)C(=O)C3N2Nc2ccccc2)c2ccccc21 (stereo not given),1.87,0.489,0.447,0.893,1.52,0.837,1.11,0.621 (inactive),1.1,-0.0702,0.174,0.514 (inactive),0.965 (inactive),0.102 (inactive),2.73,-1.18 (inactive),0.203,-0.272,0.816,0.672
CCCCN1CC=CC23O[C@@H]4C=CCOC(=O)[C@@H]4[C@H]2C(=O)N(CCCO)[C@@H]3C1=O (stereo not given in full),0.594,-0.0489,-0.137,-0.423,-1.51,1.03,1.54,0.0518 (inactive),-0.488,-0.134,0.412,0.228 (inactive),-0.399 (inactive),-0.191 (inactive),2.41,1.42 (inactive),-0.145,-0.957,-0.366,-0.285
CN1C(=O)C2C=CC(C(O)Cc3ccccc3)N(N(c3ccccc3)c3ccccc3)C2C1=O (stereo not given),0.135,0.147,0.0295,0.837,0.602,0.503,1.11,0.357 (inactive),0.654,0.107,0.795,-0.179 (inactive),0.759 (inactive),1.11 (inactive),2.22,-1.39 (inactive),0.107,0.218,0.839,-0.137
[N-]=[N+]=Nc1ccccc1[C@H]1OC(c2ccc(OCCCO)cc2)=N[C@@]1(CCS(=O)(=O)c1ccccc1)C(=O)N1CCCCC1,1.26,0.526,0.0056,0.699,1.43,1.46,1.2,1.8 (inactive),1.24,-0.201,1.51,-0.347 (inactive),0.189 (inactive),2.73 (inactive),3.16,-0.413 (inactive),0.428,0.0467,1.12,0.176
NCCCCCCNC(=O)[C@@H]1C[C@@H]2C(=O)N3CCC[C@H]3C(=O)N2[C@@H]1c1ccc(O)cc1,0.327,-0.055,-0.0006,0.0841,0.337,1.9,1.18,0.15 (inactive),1.1,0.154,1.25,-0.723 (inactive),-1.22 (inactive),-0.476 (inactive),2.02,-1.03 (inactive),-0.0912,1.58,0.494,-0.0568
C=CCOC(=O)[C@@H]1[C@H]2C(=O)O[C@H](c3ccccc3)[C@H](c3ccccc3)N2[C@H](c2ccc(OCCOC(=O)[C@H]3C[C@H]4C(=O)N[C@@H](CC(C)C)C(=O)N4[C@H]3c3ccc(O)cc3)cc2)[C@@]12C(=O)Nc1ccc(I)cc12,0.054,1.42,0.0333,0.868,0.718,0.535,1.35,-0.477 (inactive),0.496,-0.0994,1.54,0.157 (inactive),1.11 (inactive),2.65 (inactive),2.75,0.574 (inactive),-0.0229,1.81,1.06,0.0582
CN1C2C=C(CCCO)C(C3C(=O)N(C(N)=O)C(=O)C32)C1c1cccs1 (stereo not given),-0.153,0.104,-0.116,-1.63,0.127,-0.317,0.165,-0.194 (inactive),0.0118,0.303,0.613,1.06 (inactive),1.1 (inactive),0.689 (inactive),0.502,0.155 (inactive),0.89,-0.23,-0.658,0.976
C=C(COC)/C(=C/C[C@@H](OC(=O)c1ccncc1)c1ccc(OCCO)cc1)c1cnc2ccccc2c1,-0.0384,0.651,0.124,1.15,1.74,-0.578,1.2,-1.73 (inactive),0.28,-0.0994,1.54,-2.16 (inactive),-1.05 (inactive),-0.263 (inactive),2.55,1.12 (inactive),-0.0802,1.54,1.01,-0.0531
C=C(CCCC)C(=O)CC[C@@H](OC(=O)c1ccccc1-c1ccccc1C(=O)O)c1cccc(OCCO)c1,-0.208,0.996,-0.129,0.166,-0.404,0.143,0.742,0.238 (inactive),-0.499,-0.249,1.53,0.299 (inactive),-0.694 (inactive),-0.541 (inactive),0.13,0.169 (inactive),-0.31,1.06,0.675,-0.287
C[C@@H](OCc1ccccc1)C1NC(=O)[C@@]23C(=O)N[C@@H](Cc4ccccc4)C2[C@H](C)[C@@]2(C)O[C@H]2C3/C=C/C/C=C\CNC(=O)CNC1=O (stereo not given in full),-0.231,0.667,-0.132,0.25,-1.08,-0.366,-0.002,-0.0275 (inactive),-0.294,-0.134,-0.615,0.569 (inactive),-1.32 (inactive),-0.929 (inactive),0.621,-0.557 (inactive),-0.145,-0.526,-0.0955,-0.24
CCOC(=O)C1=CC[C@@H](c2cc(Cl)ccc2Cl)N(S(=O)(=O)c2ccc(C)cc2)[C@H]1c1ccc(OC)cc1,0.522,0.0025,0.259,0.582,0.147,-0.362,0.13,-1.69 (inactive),0.623,0.082,-0.393,1.31 (inactive),2.17 (inactive),1.43 (inactive),0.506,-0.0891 (inactive),0.754,-0.546,-0.329,0.379
C=C[C@H](COC(C)=O)NS(=O)(=O)c1ccc(Br)cc1,-0.127,-0.256,-0.151,-0.286,-0.506,0.241,0.656,1.54 (inactive),0.0509,-0.0618,-0.0232,0.0313 (inactive),-1.4 (inactive),-0.124 (inactive),-0.0639,0.506 (inactive),-0.0598,0.0055,-0.564,-0.227
COC(=O)C1(Cc2ccccc2)C=C2C(=C(C(C)C)C(=O)C2C)CN1 (stereo not given),1.63,1.26,0.0992,-0.66,-0.0793,1.25,0.853,3.19 (inactive),1.24,0.773,-1.15,0.557 (inactive),-0.315 (inactive),0.471 (inactive),2.41,-1.53 (inactive),0.469,-1.79,-1.05,0.156
C=C[C@@H](C)[C@H](OC(=O)Nc1ccc(SC)cc1)c1ccc(OCCO)cc1,0.342,-0.272,-0.215,-0.542,-0.713,1.8,1.22,6.28 (inactive),-0.375,-0.0538,-0.0446,0.103 (inactive),-1.02 (inactive),-0.32 (inactive),0.721,1.18 (inactive),-0.136,0.362,0.405,-0.105
O=C(O)[C@H](Cc1ccccc1)n1cc(-c2ccccn2)nn1,-0.158,-0.258,-0.149,0.306,0.377,0.286,1.07,1.24 (inactive),0.321,-0.0672,0.427,0.445 (inactive),1.25 (inactive),-0.609 (inactive),0.524,-0.631 (inactive),-0.103,0.665,0.596,-0.042
COC(=O)[C@@]1(Cc2ccccc2)[C@H]2c3cc(C(=O)N4CCCC4)n(Cc4ccsc4Br)c3C[C@H]2CN1C(=O)c1ccccc1,0.166,-0.411,0.281,0.682,1.72,1.46,1.18,-0.444 (inactive),1.51,0.155,0.12,0.333 (inactive),1.22 (inactive),1.35 (inactive),3.43,-0.575 (inactive),0.41,-0.142,1.05,0.272
COCC(=C=CC[C@H](O)c1ccc(OCCO)cc1)C[C@H](O)COCc1ccccc1,-0.41,0.0477,-0.0762,0.477,0.189,0.586,1.03,0.723 (inactive),0.163,0.0505,1.51,-1.49 (inactive),-1.44 (inactive),-0.885 (inactive),1.64,0.825 (inactive),-0.298,1.4,0.573,-0.02
C=CCOC(=O)[C@@H]1[C@H]2C(=O)O[C@H](c3ccccc3)[C@H](c3ccccc3)N2[C@H](c2ccc(OCCOC(=O)[C@H]3C[C@H]4C(=O)N[C@@H](CCCCNC(C)=O)C(=O)N4[C@H]3c3cccc(OCCO)c3)cc2)[C@@]12C(=O)Nc1ccc(I)cc12,-0.0066,0.99,-0.0718,0.404,0.544,0.851,1.28,0.49 (inactive),0.252,0.0479,1.54,1.71 (inactive),1.38 (inactive),3.9 (inactive),1.78,0.136 (inactive),-0.195,1.68,1.12,-0.0882
C=CCN1Cc2ccccc2C[C@@]2(N=C(c3ccc(OCCCO)cc3)O[C@H]2c2ccccc2)C1=O,0.633,0.604,0.0109,-0.364,1.09,1.04,1.29,-1.32 (inactive),0.383,0.297,1.55,-4.69 (inactive),-11.1 (active),4.42 (inactive),3.13,0.55 (inactive),-0.051,1.04,0.968,0.0047
